PubChem BioAssay AID2552 (National Center for Advancing Translational Sciences (NCATS), 2010)
Activity calls are given as the source filed them. The rule behind the calls is not given here.

target: Thyroid hormone receptor beta (Homo sapiens) (UniProt P10828); assay: Irreversible Binding Assay for Inhibitors of the Interaction of Thyroid Hormone Receptor and Steroid Receptor Coregulator 2; settings: TRb LBD-SRC2 peptide FP after dialysis, at 100 µM
From the text: NIH Molecular Libraries Probe Production Network [MLPCN] NIH Chemical Genomics Center [NCGC] MLPCN Grant: DK058080 Assay Provider: R. Kip Guy, St. Jude Children's Research Hospital NCGC Assay Overview: Thyroid receptor (TR) regulates many homeostatic processes including basal metabolism, cardiovascular function, body weight, and lipid trafficking. TR modulators are potential therapeutics for obesity and hyperlipidemias but current thyroid analogs have undesirable side effects, particularly cardiac stimulation. To identify whether inhibitors irreversibly block the interaction of TR with the steroid receptor coregulator 2 (SRC2), a fluorescence polarization assay was used (Arnold et al., 2006). […]
NCGC Assay Protocol Summary: One milliliter TRb (1 uM) was incubated with DMSO (4 %), SRC2-2 peptide (100 uM) or compound (100 uM) for 3 hr in assay buffer (20 mM Tris hydrochloride, pH 7.4, 100mM NaCl, 10% glycerol, 1mM EDTA, 0.01% NP-40, 1mM DTT, 1uM T3 and 4% DMSO). […] The protein samples were concentrated using a 10K spin filter column (Amicon Ultra, Millipore) and then quantified by Bradford analysis. For each sample, 20 uL assay buffer containing 2 uM TRb and 40 nM SRC2 Texas Red probe was incubated in a 384 well plate for 3 hr at ambient temperature and read by an Envision (Perkin Elmer) to detect fluorescence polarization of SRC2-2 Texas Red (555 nm excitation and 632 nm emission). […]

Thyroid hormone receptor beta (Homo sapiens), sequence (P10828 whole entry, looked up, the tested form may be a part): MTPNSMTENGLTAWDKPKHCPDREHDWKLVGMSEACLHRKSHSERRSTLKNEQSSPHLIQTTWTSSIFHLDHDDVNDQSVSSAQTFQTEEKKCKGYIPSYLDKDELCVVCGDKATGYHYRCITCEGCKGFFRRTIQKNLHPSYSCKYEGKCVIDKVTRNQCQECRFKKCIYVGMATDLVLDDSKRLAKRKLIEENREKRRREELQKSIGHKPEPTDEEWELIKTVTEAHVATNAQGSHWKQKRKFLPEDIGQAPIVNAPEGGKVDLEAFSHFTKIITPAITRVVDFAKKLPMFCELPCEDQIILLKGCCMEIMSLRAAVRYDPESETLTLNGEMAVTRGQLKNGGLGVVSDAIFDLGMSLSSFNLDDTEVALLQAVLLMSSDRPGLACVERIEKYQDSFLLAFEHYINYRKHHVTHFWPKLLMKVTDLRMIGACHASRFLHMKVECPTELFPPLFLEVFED

Structure (SMILES)	activity change, negative = inhibition
CC1(C)C2CCC1(C)C(NC(=O)COC(=O)c1ccc(S(C)(=O)=O)c([N+](=O)[O-])c1)C2 (stereo unspecified)	-96% (active)
